The campaign covered roughly 69,000 compounds. About 8,600 (12%) showed an effect of 50% or more. The list comes from a sample in which strong results are over-represented; it also holds similar structures and randomly drawn compounds.

52 compounds from ChEMBL document CHEMBL4513216, “Probing the Open Global Health Chemical Diversity Library for Multistage-Active Starting Points for Next-Generation Antimalarials” (ACS Infect Dis, 2020) can be followed below.

The test system of the test is Plasmodium berghei. Nature of the test: Screen against P. berghei liver stage (PbLuc), transformed with Luciferase, at 10uM. It is filed as functional, HepG2. The settings on record: tested at 10 uM.
For the compound `O=C(CSC1CCc2ccccc2NC1=O)NC1CC1` (configuration not stated), the INHIBITION was -41.4%. In the case of `CC1=C(C(N)=O)C(c2cn(C)nc2C)N2C(=O)CSC2=N1` (configuration not stated) it was -20.5%; in that of `CN(C)S(=O)(=O)N1CCN(Cc2ccnc(N3CCCC3)n2)CC1`, 7.52%. In the case of `COCCOCC(=O)NCc1ccc(N(C)C)nc1` it was 26.1%; in that of `Cc1c(C(=O)O)oc2ccc(I)cc12`, 26.3%. Regarding `CNc1ncc(CN(C)Cc2cc(O)c3cc(F)ccc3n2)cn1`, the INHIBITION came to 40.9%. As for `CC(C)c1ncc(CN2CCOC(C(=O)Nc3ccccc3)C2)cn1` (configuration not stated), the INHIBITION was 6.32%. For `CSCC(=O)N1CCCN(c2ccccc2C)CC1`, the INHIBITION was 84.5%. Turning to `O=C(CCc1ccccc1)C1CCCN(Cc2cncn2C2CC2)C1` (configuration not stated), the INHIBITION is reported as 27.4%.

For the compound `CSC1(CNc2ncc(Br)cn2)CCOCC1`, the INHIBITION is 45.7%.

`Cn1nnnc1SCC(=O)N1CCN(C(=O)C2CC2c2cccs2)CC1` (configuration not stated): the INHIBITION is -40.4%. On to `CC(C)CN1CCc2[nH]cnc2C12CCN(C(=O)c1cncn1C)CC2`, for which the INHIBITION is listed as 33.4%. In the case of `CC(=O)NCC(=O)NCC1Cn2nnc(-c3cccc(F)c3)c2CO1` (configuration not stated) it was 27.6%; in that of `Cc1ccc2c(c1)c(C)cc(=O)n2CCCN`, -17%. In the case of `CCc1nc(C2CCCN2C(=O)c2ccc3c(c2)[nH]c(=O)n3C)no1` (configuration not stated) it was -21.7%; in that of `COc1cc(CNC(C)c2ccc(F)c(F)c2)cc2c1OCCO2` (configuration not stated), 66.7%; in that of `Cc1cc(CN2CCN(C(=O)CCc3cccs3)CC2)on1`, -9.08%. Regarding `c1cnc(N2CCO[C@H]3[C@H](OCC4CCOCC4)CC[C@@H]32)nc1`, the INHIBITION was 21.6%. In the case of `CC1COCCN1Cc1nc(-c2cccc(C(F)(F)F)c2)no1` (configuration not stated) it was 9.54%; in that of `CC(NC1(CNC(=O)CC2CCCC2)CCOCC1)c1ccccc1` (configuration not stated), 82.1%. For `Cc1ncnc2c1CCN(c1cc(C(F)(F)F)ncn1)CC2`, the INHIBITION was -17%. For `Cc1csc(CCNC(=O)Nc2cc(C(F)(F)F)c[nH]c2=O)n1` the value was 22%.

For the compound `CN[C@@H]1CCC[C@@H](Oc2ccccc2Oc2ccc(C)cc2)[C@@H]1O`, the INHIBITION was found to be 60.2%.

Take `c1cncc(CNCc2cccs2)c1`: the INHIBITION worked out at 6.26%. In the case of `CCn1cnnc1C1CCN(C(=O)c2cnc3ccccc3n2)CC1` it was 21.3%. In the case of `O=C(C1CC(F)(F)C1)N1CC[C@H]2OCC[C@@]2(COCC2CC2)C1` it was 39.3%. For `O=C(CCC(=O)Nc1nnc(C(F)(F)F)s1)NCC1CCCO1` (configuration not stated) the value was 0.207%; for `CCn1cc(CNC(=O)CCn2ncc3c(Cl)cccc32)cn1`, 54.9%; for `COCC(=O)NC1CC2(CCN(CCN(C)C)CC2)c2ccccc21` (configuration not stated), 53.9%. Regarding `COc1cccc(CN2CCCCCC2c2sccc2C)c1O` (configuration not stated), the INHIBITION is recorded as 23.5%. With `CN(C(=O)c1ccnn1C)[C@@H]1CCC[C@@H](Oc2ccccc2)[C@@H]1O`, the INHIBITION was 34%.

For `c1ccc(-c2noc(CCNC3CCOC4(CCOCC4)C3)n2)nc1` (configuration not stated), the INHIBITION is recorded as -37.8%. As for `c1cnnc(N2CCCC(NCc3ccc(-n4ccnc4)cc3)C2)c1` (configuration not stated), the INHIBITION is 15.2%.

Turning to `O=C(Cc1ccsc1)N1C[C@@H]2COC[C@]2(COc2cccnc2)C1`, the INHIBITION was found to be 39.4%. For `COCC[C@]1(O)CCN(C(=O)C2CCN(C3CCCC3)CC2)C[C@H]1C`, the INHIBITION came to 9.63%. For `Clc1cccc(Cl)c1-c1nnc(CNCCn2cccn2)o1` the value was -48.4%. In the case of `Cc1ccc(CNCC2Cn3nncc3CO2)s1` (configuration not stated), the INHIBITION amounted to 54.8%. In the case of `CC(C)N1CCC2(CCN(C(=O)c3cccnc3)CC2)C1` it was 15.4%. For `COCCN1CCn2c(CN(C)C(C)C)cnc2C1` the value was -8.28%; for `O=C(NCCn1cccn1)Nc1cc(C(=O)N2CCOCC2)ccc1Cl`, 45.2%; for `Cc1ccc(F)c(S(=O)(=O)NCc2[nH]ncc2Br)c1`, 52.9%. In the case of `Cn1ncc(NC(=O)Cn2ccc(-c3cccc(F)c3)n2)n1` it was 7.39%; in that of `Cc1ccccc1N1CC(C)N(Cc2ccc(C)c(F)c2F)CC1=O` (configuration not stated), -8.92%. For `CC(=O)N1CCC(c2cccc(NC3CCOCC3)n2)CC1`, the INHIBITION was determined as 11.8%. In the case of `Cc1cc(C(=O)N2CCn3c(COCC4CCCC4)cnc3C2C)on1` (configuration not stated) it was 37.3%; in that of `O=C1CC[C@@H](C(=O)N2CCc3[nH]nc(COc4cccc(Cl)c4)c3C2)N1`, 52.6%. As for `Cc1ccc2cc(C(=O)N3CCCN(C)CC3)ccc2n1`, the INHIBITION is reported as 48%. With `CCc1cnc(NCC2OCCc3ccccc32)nc1` (configuration not stated), the INHIBITION amounted to 44.3%. Regarding `CC(=O)Nc1cccc(OCCNC(=O)N(C)Cc2ccccc2)c1`, the INHIBITION turned out to be 80.8%.

With `Cc1cc(C(=O)N2CCn3cc(CN4CCCC4)nc3C2)no1`, the INHIBITION is recorded as 13.6%.

As for `OCc1ccc(CN2CCC(n3cc(C4CCCCC4)nn3)CC2)o1`, the INHIBITION was determined as 48.8%. As to `CC(C)CNC(=O)Cn1ccc2ccccc21`, the INHIBITION came to 25.7%.
